Test results from PubChem BioAssay AID1903 (Southern Research Specialized Biocontainment Screening …, 2009).
Out of some 310,000 compounds screened, about 1,200 (0.39%) were called active. How the calls were made is not given here. A selection follows. Results with a measured potency or affinity are listed apart.

biological target: Large T antigen (Simian virus 40) (UniProt P03070); assay: SV40 large T antigen inhibitors, biochemical (AID 1903); settings: SV40 large T antigen ATPase/helicase inhibition assay; at 20 µM; hits give high values
Sequence (P03070 whole entry, looked up): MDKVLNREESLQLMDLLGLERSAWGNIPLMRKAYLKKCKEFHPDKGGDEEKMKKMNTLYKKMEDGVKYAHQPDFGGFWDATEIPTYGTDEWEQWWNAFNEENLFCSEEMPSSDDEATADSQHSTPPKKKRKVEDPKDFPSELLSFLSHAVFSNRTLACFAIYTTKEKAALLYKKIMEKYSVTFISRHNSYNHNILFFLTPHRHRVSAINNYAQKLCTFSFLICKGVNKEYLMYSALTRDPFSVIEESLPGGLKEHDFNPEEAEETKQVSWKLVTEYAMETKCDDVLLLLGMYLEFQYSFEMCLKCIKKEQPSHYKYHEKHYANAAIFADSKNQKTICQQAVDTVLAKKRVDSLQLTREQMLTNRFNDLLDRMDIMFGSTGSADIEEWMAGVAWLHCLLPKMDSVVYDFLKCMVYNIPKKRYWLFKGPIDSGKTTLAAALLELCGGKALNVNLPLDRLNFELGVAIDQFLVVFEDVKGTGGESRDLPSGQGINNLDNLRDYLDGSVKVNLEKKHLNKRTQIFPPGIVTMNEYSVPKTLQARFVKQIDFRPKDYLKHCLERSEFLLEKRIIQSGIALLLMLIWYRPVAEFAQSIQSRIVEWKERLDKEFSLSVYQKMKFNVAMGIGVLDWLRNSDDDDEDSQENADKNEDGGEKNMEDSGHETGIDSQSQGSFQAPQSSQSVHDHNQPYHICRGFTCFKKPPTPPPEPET

inhibition, inactive:
Cc1cc(C=O)c(C)n1-c1ccc(N2CCOCC2)c([N+](=O)[O-])c1 5.88%, O=C(COC(=O)c1nc(Cl)ccc1Cl)NCCc1ccccc1 -0.66%, CCc1ccc(/C=C2/Sc3ccccc3N(CC(=O)NCC3CCCO3)C2=O)cc1 (stereo not drawn) 3.57%, Cc1ccc(NC(=O)N2CCC(C(=O)c3ccc(F)cc3)CC2)cc1 3.7%, CCOC(=O)Cn1c(=NC(=O)CN2C(=O)CCC2=O)sc2cc(S(N)(=O)=O)ccc21 11.6%, COc1ccc(C(CNc2ccc(S(=O)(=O)N3CCCC3)cc2[N+](=O)[O-])N2CCCC2)cc1 (stereo not drawn) 0.85%, O=C(C1CCCN(Cc2ccccc2F)C1)N1CCCC1 (stereo not drawn) -1.92%, CC1CN(c2nc3c(c(=O)n(C)c(=O)n3C)n2Cc2c(Cl)cccc2Cl)CC(C)O1 (stereo not drawn) -0.38%, CN(C)S(=O)(=O)c1cccc(NC(=O)COC(=O)COc2ccccc2[N+](=O)[O-])c1 8.43%, CC(=O)C1=C(C)Nc2ncnn2C1c1cccc(Br)c1 (stereo not drawn) 4.82%, Cn1c(C(=O)NCCOc2ccccc2Cl)cc(=O)n(C)c1=O 3.15%, CC(C)(O)[C@H]1Cc2cc3ccc(=O)oc3cc2O1 -9.56%, COc1cc2c(cc1/C=C/C(=O)O)OC(C)C2 (stereo not drawn) -5.46%, CCCc1ccc(S(=O)(=O)N/N=C\c2ccc3c(c2)OCO3)cc1 10.3%, Cc1ccc(S(=O)(=O)NCC(=O)Nc2cccc([N+](=O)[O-])c2)cc1 1.03%, Cc1onc(-c2c(Cl)cccc2Cl)c1/C(N)=N/OC(=O)C(C)(C)C 7.65%, CC[C@H](C)/C=C(C)/C=C/C1=CC2=CC(=O)[C@]3(C)OC(=O)[C@@H](C(C)=O)[C@@H]3C2=CO1 18%, CCC(C)/C=C/C1=CC2=C(Cl)C(=O)C3(C)OC(=O)C(C(=O)C(C)C(C)O)C3C2=CO1 (stereo not drawn) 12.9%, COC(=O)CCC(=O)OC1(C)C(=O)C2=COC(c3ccc(OC)cc3)=CC2=C(Br)C1=O (stereo not drawn) 50.8%, O=C(CSc1nc(-c2ccccc2)c(-c2ccccc2)o1)N1CCOCC1 4.01%, O=C(CNC(=O)c1ccc(Cl)cc1Cl)OCc1nnc(-c2ccccc2)o1 15.1%, CC1(C)CC(=O)c2sc(NC(=O)C3COc4ccccc4O3)nc2C1 (stereo not drawn) 4.75%, O=C(C1CCN(S(=O)(=O)c2cccs2)CC1)N1CCCCC1 13.9%, Cc1cc(C)c2c(CN3CCCCC3)cc(=O)oc2c1 20.4%, Cc1cc(C)c2c(CN3CCN(C)CC3)cc(=O)oc2c1 -0.86%, COC1CCN(C(=O)CC2C(=O)NCCN2CC(C)(C)C)CC1 (stereo not drawn) -3.7%, O=C(CC12CC3CC(CC(C3)C1)C2)Nc1nncs1 12.5%, COc1ccc(NC(=O)CCc2c(C)nc3nc(C)nn3c2C)cc1 -3.06%, O=C(c1cc2ccccc2oc1=O)N1CCN(S(=O)(=O)c2ccccc2)CC1 18.2%, O=C1NC(=S)N/C1=C/c1cc2c(cc1[N+](=O)[O-])OCO2 3%, O=C1NN(c2ccccc2)C(=O)/C1=C\c1ccc2c(c1)OCO2 18%, O=C(CCN1C(=O)/C(=C/C=C/c2ccccc2)SC1=S)Nc1nc2ccccc2s1 9.79%, Cc1ccccc1NC(=O)c1ccc2c(c1)CCN2S(C)(=O)=O 11.3%, CCC(C)n1c(SCC(=O)/C(C#N)=C(\C)N)nc2ccccc2c1=O (stereo not drawn) 7.34%, C/C(=C\c1ccccc1)C(=O)Nc1nc2ccc([N+](=O)[O-])cc2s1 8.41%, Cc1ccc(/C=N/n2c(C)nnc2C)cc1 19.4%, S=c1[nH]nc(-c2ccco2)n1/N=C/c1ccc(Cl)cc1 31%, CC(=C/c1ccccc1)/C=N/n1c(-c2ccncc2)n[nH]c1=S 19%, Cc1cccc(/C=N/n2c(C)nnc2C)c1 10.3%, S=c1[nH]nc(-c2ccncc2)n1/N=C/c1cccc(Cl)c1 29.1%, S=c1[nH]nc(-c2n[nH]c3c2CCC3)n1/N=C/C=C/c1ccccc1 20.8%, CC(/C=N/n1c(-c2cccnc2)n[nH]c1=S)=C\c1ccco1 31.8%, Clc1ccccc1CN1CCN(/N=C/C=C/c2ccco2)CC1 15.9%, COC(=O)c1cn(NC(=O)CC2CCCCC2)c(=O)c2ccccc12 1.58%, O=c1[nH]cnc2onc(-c3ccc(F)cc3)c12 34%, O=[N+]([O-])c1cccc2nc(-c3ccccc3)c(-c3ccccc3)nc12 1.39%, CCCCOc1ccc(C(=O)NCc2ccccn2)cc1 -4.84%, COc1ccc(C(=O)NC(=S)NC(C)c2ccccc2)cc1 (stereo not drawn) 5.22%, Cc1ccc(C)c(N2CCN(CCCNC(=O)CCn3c(=O)c4cccn4c4cccnc43)CC2)c1 15.1%, Cc1cc(C(C)(C)C)ccc1OCC(=O)N/N=C\c1c(C)n(C)n(-c2ccccc2)c1=O -3.36%, COc1ccc(CN2CCC(n3nccc3NC(=O)CCOc3ccccc3)CC2)cc1C 5.92%, O=C(NCc1ccco1)c1csc2c1CCCCC2 1.56%, Cc1cc(C)cc(CSCC(=O)N/N=C/c2ccc(OCC(=O)NCc3ccco3)cc2)c1 10.9%, CC(/C=N/n1c(-c2ccco2)n[nH]c1=S)=C\c1ccco1 28.2%, CC(/C=N/n1c(-c2ccc(C)cc2)n[nH]c1=S)=C\c1ccco1 19.5%, CC(/C=N/n1c(-c2ccc(Cl)cc2)n[nH]c1=S)=C\c1ccco1 22.6%, Cc1ccsc1/C=N/n1c(-c2ccncc2)n[nH]c1=S 25.6%, CC(/C=N/n1c(-c2ccccc2)n[nH]c1=S)=C\c1ccco1 33.1%, Cc1ccsc1/C=N/n1c(-c2ccccc2)n[nH]c1=S 18.6%, CCOc1ccccc1NC(=S)NCCc1ccc(F)cc1 2.66%, O=C(CS(=O)(=O)c1ccc(F)cc1)Nc1nnc(-c2cccs2)o1 28.3%, COc1ccc(OC(=O)COc2ccc(Cl)cc2)cc1 21.7%, Cc1cccc(NC(=S)N2CCN(c3ccccn3)CC2)c1 7.16%, COC(=O)C1=NNC2(C)C(=O)N(c3ccc(C)cc3)C(=O)C12 (stereo not drawn) 1.54%, Cc1cc(C(C)C)n2c(nc3ccccc32)c1C#N 3.46%, CCc1c(C)c(C#N)c2nc3ccccc3n2c1Cl -5.75%, CCc1ccc(N(C(=O)CNC(=O)c2ccco2)C(C(=O)NC2CCCC2)c2cccnc2)cc1 (stereo not drawn) 12.2%, COc1ccc(/C=C2/SC(=S)N(CCCC(=O)Nc3ccc(O)cc3)C2=O)cc1 5.12%, COc1cc(/C=C2\C(=O)ON=C2c2ccccc2)cc(OC)c1OC 9.78%, O=C1ON=C(c2ccccc2)/C1=C/c1ccccc1 48.5%, COc1ccc(/C=C2\C(=O)ON=C2c2ccccc2)cc1 72.8%, O=C1ON=C(c2ccccc2)/C1=C/c1ccco1 36.5%, O=C1ON=C(c2ccccc2)/C1=C/c1ccc(O)cc1 48%, COc1cc(/C=C2\C(=O)ON=C2c2ccccc2)cc(Cl)c1O 32.2%, O=C1ON=C(c2ccc(Cl)cc2)/C1=C/c1ccc(O)cc1 34.8%, O=C1ON=C(c2ccccc2)/C1=C/c1cccnc1 1.23%, CCc1ccc(C(=O)OCC(=O)NCCNC(=O)COC(=O)c2ccc(CC)cc2)cc1 4.49%, CCC(C)[C@H](N)c1cn([C@@H](Cc2ccc(O)cc2)C(=O)N2CCNCC2)nn1 (stereo partly drawn) 3.28%, NC(=O)C1CCN(C(=O)Cc2ccc([N+](=O)[O-])cc2)CC1 21.5%, O=C(Nc1cc(F)ccc1F)C1CCN(S(=O)(=O)c2cccc3nonc23)CC1 9.1%, CCCS(=O)(=O)c1c(S(=O)(=O)CCC)c2ccc(C(N)=O)cn2c1C(=O)c1ccc(F)cc1 24%, COCC(C)NC(C(=O)Nc1ccc(Cl)c([N+](=O)[O-])c1)c1ccccc1 (stereo not drawn) 0.39%, CC1(C)CC(C(=O)NCCC(c2ccccc2)c2ccco2)CCO1 (stereo not drawn) 3.84%, CC(=O)Nc1nonc1-c1nc2ccccc2n1CCC(C)C -3.72%, CCCCOc1cccc(C(=O)N(Cc2ccccc2)C2CCS(=O)(=O)C2)c1 (stereo not drawn) -0.72%, CC1CCN(C(=O)N[C@@H](Cc2ccccc2)C(=O)O)CC1 0.13%, O=C1C2C3CCC(O3)C2C(=O)N1c1cccc(O)c1 (stereo not drawn) -1.61%, COc1cccc(C(=O)Nc2nnc(-c3ccccc3)s2)c1OC 13.1%, O=C(Nc1ccncc1)C1CC(=O)N(c2ccc(F)cc2)C1 (stereo not drawn) 12.3%, COC(=O)C1=C(C(=O)OC)[C@@H]2N(C)c3ccc(OC)cc3[C@@]23C[C@@H](C(=O)OC)N(C(=O)c2ccco2)C3=N1 27.8%, COc1ccc(/C=C2\C(=O)ON=C2c2ccccc2)cc1OC 53.9%, COc1ccc(/C=C2/C(=O)ON=C2c2ccccc2)cc1OC 12.2%, Cc1ccc(C)c(NC(=S)NC(NC(=O)Cc2ccccc2)C(Cl)(Cl)Cl)c1 (stereo not drawn) 5.58%
